# Sm TGR block: S. mansoni TGR enzyme inhibition; Q962Y6; purified TGR, DTNB reduction, TNB absorbance 405 nm; Potency, µM (top dose mostly 114 µM), actives largely listed as inhibitors; 3% of 360,000 active; AID 485364; further: nearly all actives have a fitted effect of over 60% in size
#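 First, TGR (20 nM dispensed) and NADPH were mixed with compound. Second, a 15 min room-temperature incubation followed. Third, further NADPH and then DTNB were added to start the reaction. Finally, TNB absorbance was monitored kinetically.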
# Pf growth 48h: inhibits P. falciparum growth in the first generation, 48 h. P. falciparum luciferase growth in erythrocytes, 48 h. Potency, µM (top dose mostly 28.7 µM), most hits filed as inhibitors. 5.9% of 310,000 active. AID 504832
#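 Luminescence readout; reporter = integrated firefly luciferase in P. falciparum. RBC culture at 2% hematocrit, 0.1% parasitemia final, 37 C/5% CO2; decreased signal taken as growth inhibition.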
# NS1 inh: influenza NS1 inhibition; Potency, µM (titrated, usually from 46.1 µM); 0.4% of 270,000 active; AID 2326; calls by dose curve; further: actives are rising curves; nearly all actives have a fitted effect of over 50% in size
#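 Read-out: OD600 growth recovery of NS1-expressing budding yeast. Cells grown overnight at 30C in -URA glucose medium, washed, resuspended and diluted 1:100 in 2% galactose assay medium, pH 6.0. Same strain lacking NS1 served as positive control.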
# AMA1 RON2 block: AMA1-RON2 (P. falciparum) interaction inhibition. AlphaScreen AMA1-biotinylated RON2 peptide binding. Potency, µM (series often up to 58.2 µM), usual class: inhibitors. 0.2% of 360,000 active; further: nearly all actives have a fitted effect of over 45% in size
#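 AMA1 (3D7) with his tag at 25 nM final met compounds first, then biotinylated RON2 peptide at 25 nM; detection used donor plus acceptor beads, 10 µg/mL apiece, read by AlphaScreen after 30 min at room temperature.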
# Pf growth 96h: P. falciparum growth inhibition at 96 hours. 6.9% of 320,000 active. P. falciparum luciferase reporter growth, 96 h. AID 504834. Potency, µM (titrated, usually from 28.7 µM), actives largely listed as inhibitors
#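 Delayed-death screen, second-generation endpoint: infected erythrocytes, 2% hematocrit, 0.05% parasitemia final; 96 hours at 37 C, 5% CO2; luciferase detection reagent; luminescence decrease equals reduced growth.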
# A number is an active result; . = inactive; ? = inconclusive; / = not tested or not shown; [ ] = dose if it differs, or a comment. This is a sample that favours compounds with a hit; in the whole collection about 11% have one here. Unless noted, the call rests on the fitted dose curve; in most records, active means well fitted curve in the direction sought with a large enough effect; inconclusive means small, poorly fitted or top-dose-only effect, or another doubt; inactive means no such curve, though single readings can be large; an effect the other way counts as inactive or inconclusive.
SMILES,Sm TGR block,Pf growth 48h,NS1 inh,AMA1 RON2 block,Pf growth 96h
COc1ccc([C@H]2CC(=O)C[C@@H](CCn3cc(-c4nccn4C)nn3)O2)cc1,/,/,/,.,/
NC(=O)c1ccc(Cc2ncc(C(F)(F)F)cc2Cl)s1,.,.,.,.,5.22µM
CCc1cccc(NC(=O)C2CCC(CNS(=O)(=O)c3ccc4c(c3)CCCC(=O)N4)CC2)c1 (stereo not given),.,/,/,/,/
Cc1cccc(NC(=S)NNC(=O)c2cccc([N+](=O)[O-])c2)c1,.,.,.,.,?
O=S(=O)(c1ccc(Cl)cc1)N1CCC2(CC1)OCCN2S(=O)(=O)c1cccs1,.,13.1µM,/,.,?
CCOC(=O)C1=C(C)OC(N)=C(C#N)C1c1cc2ccccc2nc1N1CCCCC1 (stereo not given),.,.,.,.,1.3µM
COc1ccccc1NC(=O)CN(C)S(=O)(=O)c1cc(C)ccc1OC,.,/,.,.,.
CC(C)NCC[C@@H](O)c1cc2ccccc2o1,/,/,.,/,/
Cc1cc(C)c(N2C(=O)C3C4CC(=O)C(c5ccccc54)C3C2=O)c(C)c1 (stereo not given),.,.,.,.,.
S=C(NCCCN1CCOCC1)Nc1ccc(Cl)c(Cl)c1,?,.,.,.,16.5µM
Cc1csc(NC(=O)c2c(-c3c(F)cccc3Cl)noc2C)n1,.,11.7µM,/,.,?
C[n+]1ccccc1N1CCN(c2ccccc2Cl)CC1,.,4.7µM,.,.,?
CC(=O)Nc1ccc(NC(=O)CSc2nc(=O)n(CCCN3CCOCC3)c3c2CCC3)cc1,/,/,/,.,/
CS(=O)(=O)c1cnc(-c2ccccc2)nc1Oc1ccc(F)cc1,.,13µM,.,.,?
COc1ccc(NCc2cc3ccc(OC)cc3n(CC(=O)Nc3cccc(OC)c3)c2=O)cc1,.,/,/,/,/
COc1ccc(C2c3[nH]c4ccccc4c3C[C@H]3C(=O)N(c4ccccc4C(=O)N4CCC(C(=O)O)CC4)C(=O)N23)cc1 (stereo not given in full),.,12µM,.,.,?
Cc1cc(C)c2cc(C#N)c(NCCCNC(=O)c3cccnc3)nc2c1,/,/,/,.,/
Cn1c(CNC(=O)C2CCC(=O)N(CCc3cccc(F)c3)C2)nc2ccccc21 (stereo not given),.,.,.,.,.
COc1ccc(CNC(=O)C2CCN(Cc3nc(-c4ccc(OC)c(OC)c4)oc3C)CC2)cc1,.,/,/,/,/
COc1ccc(NC(=O)c2nc(-c3ccc(C)cc3)n3c2CCCCC3)c(OC)c1,.,/,/,/,/
COc1ccccc1NC(=O)CSc1nc2ccccc2c(=O)n1CCNC(C)=O,.,?,.,.,8.3µM
COC(=O)c1nc(-c2ccc3c(n2)C(=O)C(N)=C(OC)C3=O)c(N)c(-c2ccc(OC)c(OC)c2O)c1C,.,0.093µM,?,.,?
O=[N+]([O-])c1ccc(S(=O)(=O)N2CCn3cccc3C2c2ccc(Br)cc2)cc1 (stereo not given),.,/,/,/,/
COc1ccc(N2CCN(Cc3nc4c(c(=O)[nH]c(=O)n4C)n3Cc3ccccc3C)CC2)cc1,.,/,/,/,/
c1ccc(CCn2nnnc2CN2CCc3ccccc32)cc1,13µM,?,.,.,.
SMILES,Sm TGR block,Pf growth 48h,NS1 inh,AMA1 RON2 block,Pf growth 96h
CCN(C(=O)c1cn(-c2ccc(OC)cc2)c(=O)c2ccccc12)c1cccc(Cl)c1,.,/,/,/,/
CCc1nn2c(=O)cc(COC(=O)CNC(=O)c3ccccc3)nc2s1,.,/,/,/,/
CCC(CC)C(=O)Nc1nnc(S(=O)(=O)N2CCCC2)s1,.,.,.,.,?
CCSCc1nnc(SCC(=O)Nc2ccc(F)cc2)n1CC,.,.,.,.,12µM
Cc1ccn2c(=O)c(C(=O)NCCc3ccccc3)c(O)nc2c1,.,/,/,/,/
COc1cccc(N/N=C/c2cccc(Br)c2O)c1,35.5µM,.,.,.,.
CC(NC(=O)CNC(=O)c1sc2ccccc2c1Cl)c1ccc(S(N)(=O)=O)cc1 (stereo not given),.,.,/,.,.
Nc1nc2c(c(=O)[nH]1)C(c1ccccc1)C1=C(N2)c2ccccc2C1=O (stereo not given),.,9.3µM,.,.,10µM
COC(=O)C1=C(C)NC(=O)/C1=C\c1cccs1,.,/,.,.,.
Brc1ccc(-c2ncc3ccccn23)cc1,28µM,.,.,.,.
Cc1cc(C(=O)CCC(=O)NCC(=O)Nc2c(C)cccc2C)c(C)s1,/,/,/,.,/
CCC[C@@H]1C[C@@H](C(=O)N[C@H]([C@@H](C)O)[C@H]2O[C@H](SC)[C@H](O)[C@@H](O)C2O)N(C)C1 (stereo not given in full),.,0.0415µM,.,.,0.131µM
COc1ccc(NC(=O)CCC(=O)N/N=C/c2ccc([N+](=O)[O-])s2)cc1,?,7.4µM,.,.,?
CN1CCC(NC(=O)c2cc(-c3cccc(Br)c3)nc3ccccc23)CC1,.,13µM,.,.,.
CCOc1ccc(OCc2ccc(C(=O)OCc3ccccn3)o2)cc1,.,.,.,.,10.4µM
O=C(OCCCN1CCCCC1)c1ccc(O)cc1,.,.,.,.,2.6µM
COc1ccc(C)cc1NC(=O)CSc1nc(=O)n(Cc2ccco2)c2c1CCC2,35µM,/,/,/,/
Cc1ccc(NC(=O)C2C3C=CC4(O3)C2C(=O)N(CCCN2CCOCC2)C4C(=O)NC2CCCCC2)cc1Cl (stereo not given),.,.,.,.,2.1µM
CCS(=O)(=O)N1CCC(C(=O)Nc2ccc(C(C)=O)cc2)CC1,.,?,?,.,.
CCc1ccccc1NS(=O)(=O)c1ccc2[nH]cc(C(=O)NCC3CCCO3)c(=O)c2c1 (stereo not given),.,/,.,.,/
O=[N+]([O-])c1ccc(OCC(O)CNCCNc2nccc(C(F)(F)F)n2)cc1 (stereo not given),.,?,.,.,?
Cc1cc(=S)nc(-c2ccccn2)[nH]1,.,10µM,.,.,3.7µM
COc1ccc(Cn2c(CCC(=O)N3CCN(c4ccccn4)CC3)nc3ncccc3c2=O)cc1,.,11.7µM,.,.,?
CCOC(=O)C1(Cc2ccccc2C(F)(F)F)CCN(C2CCN(C(C)=O)CC2)CC1,.,9.28µM,.,.,?
COc1ccc(Cl)c(N2CCN(CCCNC(=O)Nc3ccc(C)cc3)CC2)c1,.,13µM,.,.,/
SMILES,Sm TGR block,Pf growth 48h,NS1 inh,AMA1 RON2 block,Pf growth 96h
COC(=O)c1ccc(Nc2nc(-c3ccncc3)nc3ccccc23)cc1,.,.,.,.,.
CCOC(=O)c1ccc(COC(=O)c2ccc3c(c2)-c2ccccc2C3=O)cc1,.,.,.,.,.
CC(=O)c1ccc(S(=O)(=O)Nc2ccccc2C(=O)NC2CC2)cc1,.,.,/,.[11.6 µM],.
CCOC(=O)c1cc(C)n(Cc2ccccc2)c1C,.,3.3µM,.,.,6.6µM
CCOC(=O)c1cnc(-n2nc(C)cc2C)nc1NCc1ccccc1,.,1.65µM,.,.,.
O=C(CSc1nnc2scc(-c3ccccc3)n12)c1ccc2c(c1)OCCO2,.,/,.,.,2.08µM
CCOc1ccccc1CN1CCNC(=O)C1CC(=O)NCc1cc(C)n(C)n1 (stereo not given),?,.,.,.,2.08µM
